PubChem BioAssay (Tox21)
“And” between values parts separate entries of the source, which are not always exact repeats. Equal values may be shown once. Results filed as inconclusive are left out. Where a structure was tested more than once in an assay, its records may differ in their call. The source made the active and inactive calls. Unless noted, the call rests on the fitted dose curve.

Key:
[1] = target: Peroxisome proliferator-activated receptor delta (Homo sapiens) (UniProt Q03181); assay: qHTS assay to identify small molecule agonists of the peroxisome proliferator-activated receptor delta (PPARd) signaling pathway (AID 743212); further: on the % scale 0 is the no-effect control and ±100 the full control effect
Peroxisome proliferator-activated receptor delta (Homo sapiens), sequence (Q03181 whole entry, looked up): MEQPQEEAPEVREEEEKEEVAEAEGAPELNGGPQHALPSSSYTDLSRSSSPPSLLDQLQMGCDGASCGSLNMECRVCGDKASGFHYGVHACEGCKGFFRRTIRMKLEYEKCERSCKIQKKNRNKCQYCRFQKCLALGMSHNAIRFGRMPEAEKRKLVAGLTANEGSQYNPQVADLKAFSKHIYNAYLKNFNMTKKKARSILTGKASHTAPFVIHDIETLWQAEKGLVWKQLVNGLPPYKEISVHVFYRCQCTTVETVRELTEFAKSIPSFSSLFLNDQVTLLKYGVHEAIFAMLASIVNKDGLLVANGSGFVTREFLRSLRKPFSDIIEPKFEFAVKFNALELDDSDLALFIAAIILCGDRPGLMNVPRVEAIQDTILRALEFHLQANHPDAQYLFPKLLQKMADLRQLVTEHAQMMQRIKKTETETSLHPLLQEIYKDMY
Summary of the method: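 GeneBLAzer UAS-bla HEK293H cells carrying a PPARδ construct were exposed to compounds at 37 °C. Beta-lactamase activity was read by FRET fluorescence after 2 h at room temperature with LiveBLAzer B/G substrate.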

[2] = qHTS assay to identify small molecule antagonists of the peroxisome proliferator-activated receptor delta (PPARd) signaling pathway - cell viability counter screen (AID 743213; active means well fitted curve in the direction sought with a large enough effect in the repeat runs; an effect the other way counts as inactive or inconclusive; further: nearly all actives have a fitted effect of over 50% in size; further: potency means the concentration at half of the fitted maximal effect)
Summary of the method: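 Agonist-stimulated (L165041, 300 nM final) HEK293H PPARd UAS-bla cells are exposed to compounds for 17 h at 37 C, and ATP-based luminescence (CellTiter-Glo) from the same wells reports cytotoxicity.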

[3] = target: Peroxisome proliferator-activated receptor delta (Homo sapiens) (UniProt Q03181); assay: qHTS assay to identify small molecule antagonists of the peroxisome proliferator-activated receptor delta (PPARd) signaling pathway (AID 743215; active means well fitted inhibition curve with a large enough effect in the signal ratio in the repeat runs, not every such curve was filed as active; the % refers to the signal ratio; further: series mostly up to about 62 µM; on the % scale 0 is the no-effect control and ±100 the full control effect)
Summary of the method: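 PPARd-bla HEK293H cells (UAS-bla reporter) preincubated 5 h, then given compound plus 300 nM final L165041 agonist for 17 h at 37 C. Beta-lactamase activity read by LiveBLAzer B/G FRET substrate fluorescence after 2 h at room temperature.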

[4] = target: Bile acid receptor (Homo sapiens) (UniProt Q96RI1); assay: qHTS assay to identify small molecule antagonists of the farnesoid-X-receptor (FXR) signaling pathway (AID 743217; active means well fitted inhibition curve with a large enough effect in the signal ratio in the repeat runs, not every such curve was filed as active; the % refers to the signal ratio; further: on the % scale 0 is the no-effect control and ±100 the full control effect)
Bile acid receptor (Homo sapiens), sequence (Q96RI1 whole entry, looked up): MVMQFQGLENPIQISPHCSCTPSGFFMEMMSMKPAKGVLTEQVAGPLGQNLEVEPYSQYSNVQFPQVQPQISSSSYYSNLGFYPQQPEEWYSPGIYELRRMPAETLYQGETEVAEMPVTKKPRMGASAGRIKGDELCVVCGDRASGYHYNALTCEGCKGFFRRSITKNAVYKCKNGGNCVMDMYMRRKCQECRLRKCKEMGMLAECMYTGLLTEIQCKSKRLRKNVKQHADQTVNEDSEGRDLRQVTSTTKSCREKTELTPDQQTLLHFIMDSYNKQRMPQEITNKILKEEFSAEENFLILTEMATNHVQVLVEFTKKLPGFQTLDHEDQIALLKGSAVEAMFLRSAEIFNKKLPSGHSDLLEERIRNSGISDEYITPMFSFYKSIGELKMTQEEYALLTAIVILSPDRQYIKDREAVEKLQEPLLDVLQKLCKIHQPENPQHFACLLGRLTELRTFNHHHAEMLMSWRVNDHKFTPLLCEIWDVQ
Summary of the method: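 FXR-UAS-bla HEK 293T cells (beta-lactamase reporter) given compound plus chenodeoxycholic acid (50 uM final), 16 h at 37C. LiveBLAzer B/G FRET substrate added for 2 h at room temperature; fluorescence read.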

[5] = qHTS assay to identify small molecule agonists of the farnesoid-X-receptor (FXR) signaling pathway - cell viability counter screen (AID 743218; active means well fitted curve in the direction sought with a large enough effect in the repeat runs; an effect the other way counts as inactive or inconclusive; further: nearly all actives have a fitted effect of over 45% in size; further: potency means the concentration at half of the fitted maximal effect)
Summary of the method: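 FXR-UAS-bla HEK 293T cells exposed to compounds for 16 h at 37C. Cytotoxicity read in the same wells by CellTiter-Glo luminescence after 30 min at room temperature, following the beta-lactamase FRET read.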

[6] = target: Bile acid receptor (Homo sapiens) (UniProt Q96RI1); assay: qHTS assay to identify small molecule agonists of the farnesoid-X-receptor (FXR) signaling pathway (AID 743220; active means well fitted activation curve with a large enough effect in the signal ratio in the repeat runs, not every such curve was filed as active; the % refers to the signal ratio; further: on the % scale 0 is the no-effect control and ±100 the full control effect)
Summary of the method: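 Beta-lactamase reporter under UAS control in GeneBLAzer FXR HEK 293T cells (5000/well) measured with LiveBLAzer FRET substrate after 2 h at room temperature. Compound exposure lasted 16 h at 37C.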

[7] = qHTS assay to identify small molecule antagonists of the farnesoid-X-receptor (FXR) signaling pathway - cell viability counter screen (AID 743221; active means well fitted cell-killing curve with a large enough effect in the repeat runs, not every such curve was filed as active; further: nearly all actives have a fitted effect of over 50% in size; further: potency means the concentration at half of the fitted maximal effect)
Summary of the method: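 CellTiter-Glo, 30 min RT, luminescence; same wells as the LiveBLAzer FRET read. Cells: FXR-UAS-bla HEK 293T. Treatment: compound with chenodeoxycholic acid 50 uM final, 16 h at 37 C.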

[8] = target: Vitamin D3 receptor (Homo sapiens) (UniProt P11473); assay: qHTS assay to identify small molecule agonists of the vitamin D receptor (VDR) signaling pathway (AID 743222); further: on the % scale 0 is the no-effect control and ±100 the full control effect
Vitamin D3 receptor (Homo sapiens), sequence (P11473 whole entry, looked up): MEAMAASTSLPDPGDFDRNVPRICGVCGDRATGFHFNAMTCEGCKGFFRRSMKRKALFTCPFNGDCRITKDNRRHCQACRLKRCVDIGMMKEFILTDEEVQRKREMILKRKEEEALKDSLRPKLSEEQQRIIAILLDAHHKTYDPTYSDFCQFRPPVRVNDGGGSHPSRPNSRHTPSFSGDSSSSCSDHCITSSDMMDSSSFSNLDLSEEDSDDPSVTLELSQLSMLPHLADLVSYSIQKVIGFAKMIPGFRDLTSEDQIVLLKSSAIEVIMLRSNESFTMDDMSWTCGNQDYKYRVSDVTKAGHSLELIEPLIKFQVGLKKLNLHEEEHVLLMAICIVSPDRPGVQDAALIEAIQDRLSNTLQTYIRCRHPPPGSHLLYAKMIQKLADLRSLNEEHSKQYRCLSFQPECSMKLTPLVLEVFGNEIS
Summary of the method: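 VDR-bla cells plated 4 h at 37 C, then exposed to compounds for 16 h at 37 C. Beta-lactamase reporter activity measured by fluorescence after 2 h room-temperature loading with LiveBLAzer B/G FRET substrate.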

[9] = target: Vitamin D3 receptor (Homo sapiens) (UniProt P11473); assay: qHTS assay to identify small molecule antagonists of the vitamin D receptor (VDR) signaling pathway (AID 743223; active means well fitted inhibition curve with a large enough effect in the signal ratio in the repeat runs, not every such curve was filed as active; the % refers to the signal ratio; further: on the % scale 0 is the no-effect control and ±100 the full control effect)
Summary of the method: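 After VDR-bla cells are plated and left 4 h at 37C, DMSO-dissolved compounds and 3 nM (final) calcitriol agonist are added. Incubation continues 16 h at 37C; FRET beta-lactamase substrate then develops 2 h at room temperature.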

[10] = qHTS assay to identify small molecule agonists of the vitamin D receptor (VDR) signaling pathway - cell viability counter screen (AID 743224; active means well fitted curve in the direction sought with a large enough effect in the repeat runs; an effect the other way counts as inactive or inconclusive; further: nearly all actives have a fitted effect of over 50% in size; further: potency means the concentration at half of the fitted maximal effect)
Summary of the method: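 VDR-bla cells, 4 h after plating, exposed to compounds for 16 h at 37C; viability then read in the same wells as CellTiter-Glo luminescence after 30 min at room temperature, following the bla FRET read.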

[11] = qHTS assay to identify small molecule antagonists of the vitamin D receptor (VDR) signaling pathway - cell viability counter screen (AID 743225; active means well fitted curve in the direction sought with a large enough effect in the repeat runs; an effect the other way counts as inactive or inconclusive; further: nearly all actives have a fitted effect of over 50% in size; further: potency means the concentration at half of the fitted maximal effect)
Summary of the method: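 Cytotoxicity toward the VDR-bla HEK 293T line was scored by ATP-based CellTiter-Glo luminescence, read in the wells already used for the beta-lactamase readout after 16 h compound treatment under 3 nM 1-alpha,25-dihydroxyvitamin D3 stimulation.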

[12] = qHTS assay to identify small molecule agonists of the NFkB signaling pathway (AID 1159509; active means well fitted curve in the direction sought with a large enough effect in the signal ratio in the repeat runs, not every such curve was filed as active; the % refers to the signal ratio)
Summary of the method: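 ME-180 NFkB-bla, 2,000 cells/well, overnight plating; cpd pinned in DMSO, 5 h 37 C; B/G FRET substrate 1.5 h RT; ex 405, em 460/530 nm.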

[13] = qHTS assay to identify small molecule agonists of the NFkB signaling pathway - cell viability counter screen (AID 1159515); further: series mostly up to about 61 µM; on the % scale 0 is the no-effect control and ±100 the full control effect; nearly all actives have a fitted effect of over 55% in size
Summary of the method: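 NFkB-bla ME-180 cells, 2,000/well, plated overnight at 37 C; compound added for 5 hr at 37 C. Viability read in the same wells as the bla reporter, by CellTiter-Glo luminescence after 30 min at room temperature.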

[14] = qHTS assay to identify small molecule agonists of the endoplasmic reticulum stress response signaling pathway (AID 1159516; active means well fitted activation curve with a large enough effect in the signal ratio in the repeat runs, not every such curve was filed as active; the % refers to the signal ratio; further: on the % scale 0 is the no-effect control and ±100 the full control effect)
Summary of the method: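 CellSensor ESRE-bla HeLa cells, 1,500 per well, plated overnight, then exposed to compounds for 5 hr at 37 C. Beta-lactamase reporter read with LiveBLAzer B/G FRET substrate after 2 hr at room temperature, 405 nm excitation, 460 and 530 nm emission.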

[15] = qHTS assay to identify small molecule agonists of the endoplasmic reticulum stress response signaling pathway - cell viability counter screen (AID 1159517)
Summary of the method: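 ESRE-bla HeLa cells, 1,500 per well, seeded overnight then treated with compounds for 5 hr at 37 C. After the beta-lactamase read, viability in the same wells is measured by CellTiter-Glo luminescence after 30 min at room temperature.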

[16] = qHTS assay to identify small molecule antagonists of the retinoid-related orphan receptor gamma (ROR-gamma) signaling pathway - cell viability counter screen (AID 1159520; active means well fitted curve in the direction sought with a large enough effect in the repeat runs; an effect the other way counts as inactive or inconclusive; further: nearly all actives have a fitted effect of over 50% in size; further: potency means the concentration at half of the fitted maximal effect)
Summary of the method: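 Tet-on ROR gamma CHO cells were given compounds for 2 hr, then doxycycline hyclate at 1 uM final, and incubated 16 hr at 37 C. Viability was measured as ATP content by CellTiter-Glo luminescence.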

[17] = target: Nuclear receptor ROR-gamma (Homo sapiens) (UniProt P51449); assay: qHTS assay to identify small molecule antagonists of the retinoid-related orphan receptor gamma (ROR-gamma) signaling pathway (AID 1159521; active means well fitted curve in the direction sought with a large enough effect in the repeat runs; an effect the other way counts as inactive or inconclusive; further: nearly all actives have a fitted effect of over 50% in size; further: potency means the concentration at half of the fitted maximal effect)
Summary of the method: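 Readout: ONE-Glo luciferase luminescence, 30 min at room temperature. System: Tet-on RORγ CHO, RORE-LUC. Sequence: compound 2 h, doxycycline 1 uM final, 16 h at 37 C.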

[18] = qHTS assay to identify small molecule agonists of the AP-1 signaling pathway - cell viability counter screen (AID 1159525); further: nearly all actives have a fitted effect of over 55% in size
Summary of the method: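 AP-1-bla ME-180 cells in Opti-MEM with 0.5% dialyzed FBS, compound exposure 5 h at 37 C in 15-point titration. Viability read in the same wells as ATP content by CellTiter-Glo luminescence, normalised to tetra-n-octylammonium bromide and DMSO controls.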

[19] = qHTS assay to identify small molecule agonists of the AP-1 signaling pathway (AID 1159526); further: on the % scale 0 is the no-effect control and ±100 the full control effect
[20] = target: Retinoic acid receptor RXR-alpha (Homo sapiens) (UniProt P19793); assay: qHTS assay to identify small molecule agonists of the RXR signaling pathway (AID 1159527); further: nearly all actives have a fitted effect of over 35% in size; further: potency means the concentration at half of the fitted maximal effect
Retinoic acid receptor RXR-alpha (Homo sapiens), sequence (P19793 whole entry, looked up): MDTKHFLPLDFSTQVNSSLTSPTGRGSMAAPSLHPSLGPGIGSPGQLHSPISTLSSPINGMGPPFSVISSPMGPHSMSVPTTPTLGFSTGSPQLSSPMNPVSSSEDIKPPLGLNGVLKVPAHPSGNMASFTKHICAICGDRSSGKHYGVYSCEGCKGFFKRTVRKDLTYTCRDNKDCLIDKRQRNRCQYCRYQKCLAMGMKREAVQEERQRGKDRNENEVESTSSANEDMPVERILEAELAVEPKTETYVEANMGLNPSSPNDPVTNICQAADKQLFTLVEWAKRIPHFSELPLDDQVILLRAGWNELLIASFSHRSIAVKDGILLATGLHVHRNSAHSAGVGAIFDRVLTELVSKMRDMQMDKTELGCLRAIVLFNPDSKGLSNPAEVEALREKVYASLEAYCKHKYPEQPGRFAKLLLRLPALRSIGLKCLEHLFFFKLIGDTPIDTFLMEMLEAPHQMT
Summary of the method: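 Reporter activation is measured as beta-lactamase activity via FRET substrate cleavage (emission 460/530 nm) in HEK 293T cells expressing an RXR-alpha-driven bla construct, following 16 hr compound exposure at 37 C.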

CC(=O)c1ccccn1
inactive: outcome [1] | Potency [2] | Potency [3] | Potency [4] | Potency [5] | outcome [6] | Potency [7] | outcome [8] | outcome [9] | Potency [10] | Potency [11] | outcome [12] | Potency [13] | Potency [14] | Potency [15] | Potency [16] | Potency [17] | Potency [18] | outcome [19] | Potency [20]

Cc1ccc(C(=O)c2cc(O)c(O)c([N+](=O)[O-])c2)cc1
active: Potency [17] 27.3 µM and 26.6 µM
inactive: Potency [2] | Potency [5] | Potency [7] | outcome [9] | Potency [11] | outcome [12] | Potency [13] | Potency [14] | Potency [15] | Potency [16] | Potency [18] | outcome [19]

CCCc1c(OCCCCc2nn[nH]n2)ccc(C(C)=O)c1O
active: Potency [20] 54.9 µM and 23.9 µM
inactive: Potency [2] | Potency [3] | Potency [4] | Potency [5] | outcome [6] | Potency [7] | outcome [8] | Potency [10] | outcome [12] | Potency [13] | Potency [14] | Potency [16] | Potency [17] | Potency [18] | outcome [19]

COc1ccccc1/C=C/C=O
inactive: outcome [1] | Potency [2] | Potency [3] | Potency [4] | Potency [5] | outcome [6] | Potency [7] | outcome [8] | outcome [9] | Potency [10] | outcome [12] | Potency [13] | Potency [14] | Potency [16] | Potency [17] | Potency [18] | outcome [19] | Potency [20]

CC1=CC2C3CC(C=C3C)C2C1 (configuration not stated)
inactive: outcome [1] | Potency [3] | Potency [5] | Potency [7] | outcome [8] | Potency [10] | outcome [12] | Potency [13] | Potency [14] | Potency [15] | Potency [16] | Potency [17] | Potency [18] | outcome [19] | Potency [20]

Cc1ccc(C)c(O)c1C
inactive: outcome [1] | Potency [2] | Potency [3] | Potency [5] | Potency [7] | outcome [8] | outcome [9] | Potency [10] | Potency [11] | outcome [12] | Potency [13] | Potency [14] | Potency [15] | Potency [16] | Potency [17] | Potency [18] | outcome [19]

O=C(/C=C/c1ccccc1)OCc1ccccc1
inactive: outcome [1] | Potency [3] | Potency [5] | Potency [7] | Potency [10] | outcome [12] | Potency [13] | Potency [14] | Potency [15] | Potency [16] | Potency [17] | Potency [18] | outcome [19]

CCC(C)OC(=O)c1ccc(O)cc1 (configuration not stated)
inactive: outcome [1] | Potency [3] | Potency [5] | Potency [7] | outcome [8] | outcome [9] | Potency [10] | outcome [12] | Potency [13] | Potency [14] | Potency [15] | Potency [16] | Potency [17] | Potency [18] | outcome [19] | Potency [20]

c1ccc(Nc2ccccc2)cc1
inactive: outcome [1] | Potency [2] | Potency [3] | Potency [5] | Potency [7] | outcome [8] | outcome [9] | Potency [10] | Potency [11] | outcome [12] | Potency [13] | Potency [14] | Potency [15] | Potency [18] | Potency [20]
13.7 µM (active) and inactive: Potency [17]
54.4 µM (active) and inactive: Potency [16]

C[Si](C)(C)O[Si](C)(C)C
inactive: outcome [1] | Potency [2] | Potency [3] | Potency [4] | Potency [5] | outcome [6] | Potency [7] | outcome [8] | outcome [9] | Potency [10] | Potency [11] | Potency [13] | Potency [16] | Potency [17] | Potency [18] | outcome [19] | Potency [20]

O=[N+]([O-])c1ccc2c(c1)Cc1ccccc1-2
inactive: outcome [1] | Potency [2] | Potency [3] | Potency [5] | Potency [7] | Potency [10] | Potency [11] | Potency [13] | Potency [15] | Potency [16] | Potency [17] | Potency [18] | outcome [19] | Potency [20]

CC1=CCC(C(C)(C)O)CC1 (configuration not stated)
inactive: outcome [1] | Potency [2] | Potency [3] | Potency [4] | Potency [5] | outcome [6] | Potency [7] | outcome [8] | outcome [9] | Potency [10] | Potency [13] | Potency [16] | Potency [18] | outcome [19] | Potency [20]

O=C=Nc1ccc(Cc2ccc(N=C=O)cc2)cc1
inactive: outcome [1] | Potency [2] | Potency [3] | Potency [4] | Potency [5] | outcome [6] | Potency [7] | outcome [8] | outcome [9] | Potency [10] | Potency [11] | Potency [13] | Potency [15] | Potency [16] | Potency [17] | Potency [18] | outcome [19] | Potency [20]

O=C(Nc1ccc([N+](=O)[O-])cc1Cl)c1cc(Cl)ccc1O
inactive: outcome [6] | Potency [13] | Potency [17] | viability change, negative = cytotoxic [18] 2.04% [at 15.8 µM] | activation [19] 4.2% [at 15.8 µM]
active: Potency [2] 1.64 µM | Potency [5] 1.38 µM and 1.16 µM | Potency [7] 3.26 µM | Potency [10] 549 nM and 651 nM | Potency [16] 1.54 µM and 920 nM

C#C[C@]1(O)CC[C@H]2[C@@H]3CCc4cc(OC)ccc4[C@H]3CC[C@@]21C
inactive: outcome [1] | Potency [2] | Potency [3] | Potency [4] | Potency [5] | outcome [6] | Potency [7] | outcome [8] | outcome [9] | Potency [10] | Potency [13] | Potency [14] | Potency [15] | Potency [16] | Potency [17] | Potency [18] | Potency [20]

CNCCCC12CCC(c3ccccc31)c1ccccc12
61.1 µM (active) and inactive: Potency [16]
inactive: outcome [1] | outcome [9] | Potency [13] | Potency [18]
34.4 µM (active) and inactive: Potency [17]
19.5 µM (active) and inactive: Potency [5]
21.9 µM (active) and inactive: Potency [10]
active: Potency [2] 9.77 µM and 16.8 µM | Potency [7] 38.9 µM | Potency [11] 15.5 µM

C=C(C)C1CC=C(C)CC1 (configuration not stated)
inactive: Potency [2] | Potency [5] | Potency [7] | Potency [10] | Potency [11] | Potency [13] | Potency [16] | Potency [18] | outcome [19] | Potency [20]
